Source: PubChem BioAssay
The full list was thinned out, with hits kept by preference.
CBX7 inh – CBX7 inhibition, primary AlphaScreen | O95931 | normalised signal (fraction of DMSO) (no concentration beside the values) | hit rate 1.1% among 66,000 | AlphaScreen His6-CBX7 / biotin-H3K27me3 peptide binding; active compounds read low; in the data active means normalised signal below about 0.5
Target sequence (O95931 whole entry, looked up): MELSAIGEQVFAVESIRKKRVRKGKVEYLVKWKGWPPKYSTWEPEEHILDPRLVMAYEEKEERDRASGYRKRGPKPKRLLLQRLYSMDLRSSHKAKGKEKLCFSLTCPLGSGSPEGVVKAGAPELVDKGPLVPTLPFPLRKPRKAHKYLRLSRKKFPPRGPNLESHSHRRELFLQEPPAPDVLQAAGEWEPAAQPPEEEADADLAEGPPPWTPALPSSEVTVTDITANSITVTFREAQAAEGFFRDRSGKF
Active calls of the source: *.

SMILES	CBX7 inh
Cc1ccc(CSc2nc3ccncc3n2CC(=O)N2CCCCCC2)cc1	1.04
CCCCNC(=O)CSc1nc(NCCCC)c2ccccc2n1	0.974
CCOc1ccc(Nc2nc(-c3ccccn3)cs2)cc1	0.0182*
Cc1c(C(=O)N2CCN(c3ccc(F)cc3)CC2)sc2ncnc(N3CCC(C)CC3)c12	0.816
CCOC(=O)c1cc(-c2ccc(OC)cc2)n(CCC(=O)N2CCN(c3cc(C)ccc3C)CC2)c1C	0.726
COc1ccc(Cl)cc1NC(=O)c1c(NCc2cccs2)sc2c1CCCC2	0.817
O=S(=O)(c1cccc(Cl)c1)N(CCCN1CCOCC1)Cc1cccs1	0.868
Cc1noc(/C=C/c2cccs2)c1S(=O)(=O)N1CCC(C(=O)Nc2ccc(C(C)C)cc2)CC1	0.984
Cc1ccccc1NC(=O)c1ccc(F)c(S(=O)(=O)N2CCN(c3ccccc3)CC2)c1	0.995
Fc1ccc(C(c2ccc(F)cc2)N2CCN(CCCc3c[nH]c4ccccc34)CC2)cc1	0.487*
Cc1ccc(C)c2[nH]c(=O)c(CCNC(=O)C3CCCCC3)cc12	1.09
CCCCOc1cccc(-c2nc3c(C(=O)OC)c[nH]n3c2NC2CCCCCC2)c1	0.46*
CCOC(=O)c1cnc2ccc(OCC)cc2c1N1CCN(c2ccccc2F)CC1	0.167*
CC(C)n1cnc2cc(NCc3ccc(Br)cc3)ccc21	0.378*
O=C(CS(=O)(=O)c1nc(-c2ccccc2)cn1-c1ccc(Cl)cc1)Nc1ccccc1	0.857
Cc1cc(N2CCCCC2)nc2ccc(NC(=O)CCC(=O)N3CCN(c4ccccn4)CC3)cc12	1.06
CCCCOc1ccc(-c2nc3c(C(=O)OC)c[nH]n3c2NC2CCCCCC2)cc1	0.214*
CCCCOc1ccc(-c2nc3ncccn3c2NC2CCCC2)cc1	0.91
CCN(CC)c1ccc(NS(=O)(=O)c2ccc3c(c2)CCN3C(=O)C2CC2)c(C)c1	0.654
Cc1nc2c(C(=O)NC3CCCCC3C)cnn2c(C)c1Cc1ccc(F)cc1Cl (stereo unspecified)	0.898
O=C(CN1C(=O)CCSc2ccccc21)N1CCCCCC1	0.978
CC(C)CN(CC(C)C)S(=O)(=O)c1ccc(C(=O)Nc2nnc(-c3cccs3)o2)cc1	0.963
C=CCN(CC=C)S(=O)(=O)c1ccc(C(=O)Nc2nnc(-c3cc(OC)cc(OC)c3)o2)cc1	0.94
CCOC(=O)c1cnc2ccc(C)cc2c1Nc1ccc(OCC)cc1	0.932
COc1cccc(-c2nc(SCC(=O)NC3CCCC3)c(-c3ccc(C)cc3)[nH]2)c1	0.915
SMILES	CBX7 inh
COc1ccc(OC)c(Nc2nc(-c3ccccn3)cs2)c1	0.384*
CC(=O)Nc1nc(C)c(-c2csc(Nc3ccc(Cl)cc3)n2)s1	1.01
CCOc1ccc2nc(NC(=O)Cn3nc(Cc4ccncc4)c4ccccc4c3=O)sc2c1	1.18
O=C(Nc1nnc(/C=C/c2ccccc2)s1)c1ccccc1Cl	1
O=C1CC(c2ccccc2F)c2cc3c(cc2N1)OCCO3 (stereo unspecified)	0.819
CCOC(=O)c1cnc2cc(C(F)(F)F)ccc2c1Nc1cccc(C(F)(F)F)c1	1.15
CCCCN(CCCNC(=O)CCN1C(=O)COc2ccccc21)c1ccccc1	0.836
CCCC(=O)NC(c1ccc(OC)c(OC)c1)c1cc(Cl)c2cccnc2c1O (stereo unspecified)	0.414*
Cc1n[nH]c(C)c1CCCCOc1cccc(Cl)c1	1.05
COC(=O)c1c[nH]n2c(NC3CCCC3)c(-c3cccc(Br)c3)nc12	0.73
Cc1ccc(-c2nnc(Nc3ccc(S(=O)(=O)Nc4nccs4)cc3)c3ccccc23)cc1	0.363*
Cc1ccc(-c2nnc(Nc3ccc(Cl)cc3)c3ccccc23)cc1S(=O)(=O)NCCO	0.817
Cc1ccc(NC(=O)C2CCN(S(=O)(=O)c3c(C)noc3/C=C/c3cccs3)CC2)cc1C	0.952
CC(=O)Nc1nc(-c2ccc(Oc3ccccc3)cc2)cs1	0.925
Cc1ccc2c(c1)C(c1ccccc1)N(C(=O)C(C)(C)C)CC(=O)N2 (stereo unspecified)	0.975
O=C(Nc1nnc(-c2ccc(F)cc2)o1)c1ccc(S(=O)(=O)N2CCOCC2)cc1	0.00366*
COc1ccccc1C(=O)N1CC(=O)Nc2ccc(C)cc2C1c1ccccc1 (stereo unspecified)	0.964
O=C(c1ccc2c(c1)N(Cc1ccccc1)CCS2)N1CCN(Cc2ccccc2)CC1	0.368*
CCCCCc1ccc(-c2ccc(C(=O)Nc3cccc(C(F)(F)F)c3)cc2)nc1	1.07
C(=C\c1ccccc1)/Cn1c(COc2ccccc2)nc2ccccc21	0.961
Fc1ccc(Nc2c(-c3ccccn3)nc3ccc(Cl)cn23)cc1	0.858
Cc1nc(C)c(-c2csc(Nc3ccc(Cl)cc3)n2)s1	0.588
CC1CCN(C2CC(=O)N(c3ccc(Cl)cc3)C2=O)CC1 (stereo unspecified)	0.923
O=C1c2ccccc2C(Nc2cc(F)ccc2F)N1c1ccc(Cl)cc1 (stereo unspecified)	0.984
CCc1nnc(NC(=O)c2ccc(S(=O)(=O)N3CCCc4ccccc43)cc2)o1	0.0473*
SMILES	CBX7 inh
CCOc1ccccc1NC(=O)c1c(NC(=O)c2cccs2)sc2c1CCCC2	1.08
Cc1ccc(-c2noc(CN3CCOCC3)n2)cc1	1.33
COc1ccc(NC(=O)C(=O)NCCc2ccccc2)cc1OC	1.07
COc1ccc(N2C(=O)CC(NCCc3ccc(Cl)cc3)C2=O)cc1 (stereo unspecified)	0.998
O=C(NCc1ccc2c(c1)OCO2)[C@H](Cc1ccccc1)N1Cc2ccccc2C1=O	0.439*
CC1CN(S(=O)(=O)c2ccc(C(=O)Nc3nnc(-c4cccs4)o3)cc2)CC(C)O1 (stereo unspecified)	0.77
Cc1c(C(=O)NCc2c(F)cc(F)cc2F)oc2ccc(S(=O)(=O)N3CCCC(C)C3)cc12 (stereo unspecified)	0.983
CCCn1cc(C2CC(=O)N(c3ccc(Br)cc3)C2=O)c2ccccc21 (stereo unspecified)	1.07
CCCC(=O)Nc1ccc(Cl)c(-c2nc3ncccc3o2)c1	1.05
O=C(NC1CCCCC1)c1ccc2c(c1)N(Cc1ccc(F)cc1)C(=O)c1ccccc1S2=O (stereo unspecified)	0.919
COc1cccc(-n2ccnc2SCC(=O)Nc2cccc(Cl)c2)c1	0.87
COc1ccc(-c2nc(-c3cccs3)[nH]c2-c2ccccc2)cc1OC	0.894
c1cnc(Nc2nc(-c3ccncc3)cs2)nc1	1.09
CCOc1ccc(OCC)c(N2C(=O)Cn3cccc3C2C(=O)NC2CCCCC2C)c1 (stereo unspecified)	0.933
COc1ccc(-c2csc(Nc3cccc(O)c3)n2)cc1OC	0.869
COc1cccc(-n2ccnc2SCC(=O)Nc2ccc(OC)cc2OC)c1	0.965
CC(C)NCC(=O)Nc1c2c(nc3c1CCC3)CCCC2	0.522
CCn1c(C(=O)N2CCC(C(=O)NCCOC)CC2)cc2sccc21	0.957
CCCN1CCN(CCCNC(=O)CNC(=O)c2cccs2)CC1	1.03
CC(=O)Nc1nc(C)c(-c2csc(Nc3ccc(Br)cc3)n2)s1	0.961
O=C(Nc1ccc2c(c1)OCO2)C1CCN(C(=O)c2cnn(-c3ccccc3)c2-n2cccc2)CC1	1.11
CCOc1ccc(CNc2ccc3c(c2)ncn3C)cc1	0.685
CC(C)CN(CCCNC(=O)C1CCN(C(=O)c2cc3sccc3n2C)CC1)CC(C)C	0.986
